RORg inh – inhibitors of mouse ROR gamma transcriptional activity; P51450; Drosophila S2 Gal4-RORgamma UAS-luciferase reporter, 20 h; Potency, µM (series often up to 53.6 µM), without a hit: at the highest dose activity change, negative = inhibition, hits mostly inhibitors; actives 5.4% (n = 310,000); also: potency is read from the fitted curve at half-maximal effect; nearly all actives have a fitted effect of over 60% in size
Target sequence (P51450 whole entry, looked up, the tested form may be a part): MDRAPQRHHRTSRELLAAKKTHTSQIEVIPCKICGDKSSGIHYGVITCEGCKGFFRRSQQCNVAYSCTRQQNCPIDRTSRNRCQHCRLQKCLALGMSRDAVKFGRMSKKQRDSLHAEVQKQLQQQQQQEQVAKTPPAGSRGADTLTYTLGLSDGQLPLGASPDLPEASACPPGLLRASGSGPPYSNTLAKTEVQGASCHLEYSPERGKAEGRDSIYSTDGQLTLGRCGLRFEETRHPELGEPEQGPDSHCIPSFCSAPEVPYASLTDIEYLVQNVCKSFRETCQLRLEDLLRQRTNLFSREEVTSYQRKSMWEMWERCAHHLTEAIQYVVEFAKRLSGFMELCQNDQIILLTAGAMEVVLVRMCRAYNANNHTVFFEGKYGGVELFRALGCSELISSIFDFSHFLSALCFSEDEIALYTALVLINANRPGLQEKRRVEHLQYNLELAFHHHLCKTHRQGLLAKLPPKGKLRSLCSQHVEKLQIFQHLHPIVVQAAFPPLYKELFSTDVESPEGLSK
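Compounds are pin-transferred onto Drosophila Schneider cells expressing a copper-inducible Gal4–ROR gamma transactivation domain fusion. After 1 hr, copper sulfate is added to 700 uM final; luciferase is read 20 hr later.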
TDP1 cell noCPT – qHTS for Inhibitors of human tyrosyl-DNA phosphodiesterase 1 (TDP1): qHTS in cells in absence of CPT | DT40 Tdp1-/- hTDP1 cells, no CPT, ATP luminescence, 48 h | Potency, µM (highest dose often 46.2 µM), for inactives: at the top dose activity change, negative = growth inhibition, usual class: inhibitors | actives 15% (n = 420,000) | AID 686978, 2013; also: potency is read from the fitted curve at half-maximal effect; nearly all actives have a fitted effect of over 55% in size
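Readout: luminescence from CellTiter-Glo after 30 min in the dark at RT. Cells: DT40 Tdp1-/- with stable hTDP1, 400/well. Exposure: compounds alone, ≥48 hr, 37 °C.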
VP16 counter – inhibits Gal4-VP16 luciferase reporter, ROR gamma counter-screen; Drosophila S2 Gal4-VP16 UAS-luciferase, luminescence, 20 h; Potency, µM (series often up to 53.6 µM), for the others: at the top dose activity, negative = inhibition, actives largely listed as inhibitors; actives 3.5% (n = 310,000); AID 2546;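 also: Gal4-VP16 expression switched on by copper sulfate through the metallothionein promoter; potency is read from the fitted curve at half-maximal effect; nearly all actives have a fitted effect of over 50% in size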
IL-1B inflam inh – inflammasome signaling inhibition, IL-1 beta readout; THP-1 LPS/ATP IL-1B secretion, AlphaLISA, 16 h; hits give low values; actives 4.7% (n = 360,000); activity change, % at 57.5 µM; in the data active = activity change below about -50%; inconclusive = mostly about -30% to -49%
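THP-1 cells pretreated 1 hr with compounds (up to 57.5 uM final), then stimulated with LPS (250 ng/mL final) plus ATP (1.25 mM final); secreted IL-1B measured by AlphaLISA after 16 hr, decreased signal indicating inhibition.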
DT40 TDP1 CPT – growth inhibition of DT40 Tdp1-/-;hTDP1 cells with camptothecin (screen for TDP1 inhibitors). Potency, µM (highest dose often 46.2 µM), for inactives: top-dose activity change, negative = growth inhibition, usual class: inhibitors. chicken DT40 Tdp1-/-;hTDP1 cells + 20 nM CPT, ATP luminescence, 48 h. actives 12% (n = 420,000); also: potency is read from the fitted curve at half-maximal effect; nearly all actives have a fitted effect of over 55% in size
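Chicken DT40 Tdp1-/- cells stably complemented with human TDP1 were seeded at 400 cells/well in medium containing 20 nM camptothecin, exposed to pin-transferred compounds, and grown at 37 °C for at least 48 hr. Viability was read as ATP luminescence.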
ELG1 repair inh – ELG1-dependent DNA repair inhibition; Potency, µM (top dose mostly 46.1 µM), for the others: at the highest dose activity change, negative = inhibition, usual class: inhibitors; AID 504467; actives 2.3% (n = 330,000); HEK293T ELG1-luciferase reporter, luminescence, 16 h; DNA damage induced by 5-fluorouridine; also: potency is read from the fitted curve at half-maximal effect; nearly all actives have a fitted effect of over 55% in size
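In this reporter screen, reduction of luminescence relative to DMSO vehicle indicated activity. Compounds and 5-fluorouridine were added together to 2,000 cells per well, incubated for 16 hr at 37 °C, then developed with ONE-Glo.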
* hit, by the source's call; ? = inconclusive; · = no result given; [ ] = remark or other dose. Most compounds without a hit are left out; they make up all but 21% or so of the library. Unless noted, calls follow the shape of the dose curve; as a rule, active = well fitted curve in the direction sought with a large enough effect; inconclusive = small, poorly fitted or top-dose-only effect, or another doubt; inactive = no such curve, though single readings can be large; an effect the other way counts as inactive or inconclusive. % is scaled to controls: 0 for no effect and ±100 for the full control effect.

SMILES | RORg inh | TDP1 cell noCPT | VP16 counter | IL-1B inflam inh | DT40 TDP1 CPT | ELG1 repair inh
N#CC(=C1C=C(Br)C(=NO)C=C1Cl)c1cccc2ccccc12 | · | ? | · | -19 | ? | ·
CCC1CCCCN1C(=O)c1sc2nc(C)nc(N(CC)CC)c2c1C (stereo unspecified) | 2% | 16µM* | 3% | 18 | ? | -24%
CC(C)NC(=O)N1CCC2(CC1)CCN(S(=O)(=O)c1ccccc1)CC2 | 0% | -17% | -8% | · | -6% | ·
Cc1ccc(C(=O)N(Cc2cc3cccc(C)c3nc2N2CCC(O)CC2)C2CC2)cc1 | · | 13µM* | · | · | -1%[9.04 µM] | ·
Nc1ncnc2c1ncn2[C@@H]1O[C@H](CNCC(O)CO)[C@@H](O)[C@H]1O (stereo partly specified) | · | -15% | · | 13 | -16% | 13%
Cn1c(N)c(S(=O)(=O)N2CCN(c3ccccc3Cl)CC2)c(=O)n(C)c1=O | -43% | -2% | 9% | -7 | 0% | -7%
C#CCN1C(=O)C(O)(CC(=O)c2cccc(OC)c2)c2ccccc21 (stereo unspecified) | ? | 4.6µM* | 2% | 40 | 5.8µM* | -5%
C=C(C(C)=O)C(O)/C=C/c1ccco1 (stereo unspecified) | -18% | · | -9% | · | · | ·
Cc1ccc(NC(=O)/C=C/c2ccc([N+](=O)[O-])s2)c(C)c1 | 19% | 3.7µM* | -13% | -96* | 2.6µM* | ?
CCOC(=O)CSCC(NC(=O)OC(C)(C)C)C(=O)OCC (stereo unspecified) | 7.1µM* | -14% | ? | 8 | 3% | -7%
COc1ccc(CCN2C(=O)COc3ccccc3C2C(=O)Nc2ccc3c(c2)OCCO3)cc1OC (stereo unspecified) | · | 21µM* | · | 16 | ? | ·
CCOC(=O)C(C)Sc1nc2c(c(=O)[nH]c(=O)n2C)n1CCc1ccccc1 (stereo unspecified) | 0% | -23% | -2% | -11 | -20% | -13%
COc1cc(NC(=O)CCc2c(C)nc3cc(-c4ccccc4)nn3c2C)cc(OC)c1OC | · | 21µM* | · | · | ? | ·
CCOC(=O)c1cccc(N)c1 | 10%[10 µM] | -10% | -5% | · | -18% | ·
COc1ccc(-c2noc(-c3ccc(NCCc4ccccc4)c([N+](=O)[O-])c3)n2)cc1 | · | -7% | · | · | -3% | ·
CC(=O)c1cccc(NC(=O)Nc2ccc(C(=O)N3CCOCC3)cc2)c1 | ? | -25% | ? | -13 | -19% | 10µM*
COC(=O)C1CCN(c2nc3ccccc3nc2C(C#N)C(=O)OCC(C)C)CC1 (stereo unspecified) | 0% | 12µM* | -1% | -4 | 23µM* | ?
O=C(Nc1cc(-c2ccccc2)cs1)c1ccco1 | · | 15µM* | · | -29 | ? | ?
CCN(C(=O)COc1ccc(N(C)S(=O)(=O)c2ccc(NC(C)=O)cc2)cc1)C1CCCCC1 | · | ? | · | -19 | ? | 21µM*
Cc1ccccc1C(=O)OC1OC(=O)C(Cl)=C1Nc1ccc(C(=O)O)cc1 (stereo unspecified) | 23% | ? | -2% | 29 | ? | 2%
Cc1sc2ncnc(Sc3ccccc3C(=O)Nc3ccc(Br)cc3)c2c1C | 10µM* | 16µM* | 8.9µM* | -15 | 23µM* | ?
COc1ccc(OCC(=O)OCc2cc(=O)n3cc(C)sc3n2)cc1 | · | -12% | · | · | -15% | ·
Cn1cc(C(=O)N/N=C/c2cc(Br)cs2)c2ccccc21 | -18% | · | -1% | · | · | 1%
COCC(C)n1c(SCc2ccc(C(=O)OC)cc2)nc2ccccc2c1=O (stereo unspecified) | ? | 9.2µM* | -2% | 5 | 12µM* | -3%
CC(=O)N1c2ccccc2CC1C(=O)N1CCN(c2cccc(C)c2C)CC1 (stereo unspecified) | · | 15µM* | · | · | 23µM* | ·
SMILES | RORg inh | TDP1 cell noCPT | VP16 counter | IL-1B inflam inh | DT40 TDP1 CPT | ELG1 repair inh
Cc1cc(C)n(-c2ccc(C(=O)N3CCN(S(=O)(=O)c4ccc(C(C)C)cc4)CC3)cc2)n1 | · | 15µM* | · | ? | ? | -29%
CCN(CC)c1ccc(/C=C/c2ccccn2)cc1 | · | 0.28µM* | · | · | 0.18µM* | ·
COc1ccc(-c2cn3nc(N4CCC(C(=O)NCc5ccc(F)cc5)CC4)sc3n2)cc1 | · | ? | · | · | -33% | ·
O=C1C(=Cc2ccc(F)cc2)CCc2ccccc21 | · | 21µM* | · | -13 | 16µM* | ·
COc1cc(NC(=O)CCS(=O)(=O)c2nc(-c3ccc4c(c3)OCO4)cc(C(F)(F)F)n2)cc(OC)c1OC | · | 16µM* | · | · | ? | ·
COc1ccc(-n2c(=O)c(-c3cccc(C#N)c3)nc3cnc(N4CCNCC4)nc32)cc1 | 16% | -15% | -2% | · | 4% | ·
Nc1c2c(nc3ccc(Br)cc13)N(c1ccccc1)CC2 | 26% | ? | 14% | -21 | ? | 18%
Cc1ccc2c(c1)N(S(=O)(=O)c1cc(-c3onc(C)c3C)ccc1C)CCO2 | -15% | 9.2µM* | -10% | ? | 23µM* | ?
COc1cccc(C2=CC(c3cccc(OC)c3OC)n3nnnc3N2)c1 (stereo unspecified) | 3.2µM* | 16µM* | -19% | -18 | 12µM* | -2%
Nc1cccc(/C=C/c2ccncc2)c1 | 22% | 2% | 16% | -11 | 0% | ?
O=C(Nc1cccc(Br)c1)Oc1cccc2cccnc12 | · | 3.3µM* | · | -23 | 5.2µM* | ·
O=C(Nc1ccc(F)cc1F)c1cc(-c2ccc(Cl)cc2)on1 | · | ? | · | · | -1% | ·
COc1cc2c(cc1OC)C(COc1cc(C)cc(C)c1)N(C(=O)COc1ccccc1)CC2 (stereo unspecified) | · | 23µM* | · | · | ? | ·
Cc1cc(C)n2c(SCC(=O)N(CC(C)C)c3c(N)n(CC(C)C)c(=O)[nH]c3=O)nnc2n1 | 3% | 8% | 1% | 10 | 2% | 4%
COc1ccc(C(c2c(C)[nH][nH]c2=O)c2c(C)[nH][nH]c2=O)cc1Br | -45% | ? | -12% | -29 | -6% | -7%
Fc1cccc(Cc2c(-c3ccco3)nc3c(Cl)cc(C(F)(F)F)cn23)c1 | · | ? | · | -11 | ? | ·
